Screening results: PubChem BioAssay, Broad Institute
The sample as a whole holds a higher share of hits than the screen did.
Tg IFNy HTS: inhibitors of Toxoplasma gondii growth with IFN-gamma; AID 1259416; Toxoplasma gondii growth in IFN-gamma-treated host cells; hits give low values; activity change, negative = inhibition, % (no concentration beside the values); hit rate 3.8% among 69,000; in the data active = activity change below about -70%, passing the limit was not always enough;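 note: host cells are HeLa cells infected with Toxoplasma gondii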
A number is an active result; n = inactive; ! = not active in a repeat.

SMILES	Tg IFNy HTS
O=C(NO)c1cnc(N2CCN(S(=O)(=O)c3ccc4ccccc4c3)CC2)nc1	n
COc1cc2nc(N3CCCN(C)CC3)nc(NC3CCN(Cc4ccccc4)CC3)c2cc1OC	-87.7
CCN1c2ccc(C)cc2C(=O)NC12CCN(C(=O)Cc1cccc(OC)c1)CC2	n
CCN1C(=O)CCc2cc(NS(=O)(=O)c3c(C)cccc3Cl)ccc21	n
CCn1c(-c2ccc3c(c2)CCO3)nc2cc(C(=O)OC)cnc21	n
COc1ccc(C(=O)N2CCc3c([nH]c4ccccc34)C2c2ccc(Cl)cc2)cc1OC (centres undefined)	n
Cc1nc(CNC(=O)C(C)Cn2cccn2)cs1 (centres undefined)	n
CC1COC2(CCN(c3ccc(C#N)cc3)CC2)C1 (centres undefined)	-90
Oc1ccc([C@H]2COc3cc(O)ccc3C2)cc1	-73!
COc1ccc2[nH]cc(CCN3CC(C(=O)NC4CCCC4)CC3=O)c2c1 (centres undefined)	n
COc1ccc(C(=O)N(c2ccc(C)cc2)C2(C(=O)NCc3ccccc3)CCN(C(C)=O)CC2)cc1	n
CCOc1ccc2[nH]c(=O)c(CN(C)Cc3cc(C)on3)cc2c1	n
CC(C)(C)CN1CC2(CCN(C(=O)Cc3ccc(Cl)cc3)C2)C1	n
Cc1cc(Nc2nc(N[C@@H](C)c3ccc(F)cc3)c(C#N)cc2F)n[nH]1	-75.2
Cc1ccc(-c2cc(O)c3c(c2)CN(C(=O)c2cccc(F)c2)CCO3)s1	-70
CO[C@H]1CN(C)C(=O)c2cc(NC(=O)C3CC3)ccc2OC[C@H](C)N(Cc2cc(F)ccc2F)C[C@@H]1C	-72
O=C(Cn1ncc2c(N3CCCCCC3)ncnc21)NCc1cccc(Br)c1	n
Cc1cc(C)n(-c2ncc(C#N)c(N)n2)n1	n
CC(C)(CO)N(Cc1ccccn1)C(=O)c1cc2ccccc2s1	n
CCN1C(=O)CCc2cc(NS(=O)(=O)c3ccc4c(c3)OCCO4)ccc21	n
CC(C)N1CC(C(=O)N(C)C)C2(CCc3ccccc3C2O)C1 (centres undefined)	n
COc1cc(CNc2nc(-c3nnc(-c4ccc(C)cc4)o3)nc3ccccc23)cc(OC)c1OC	n
CN(C)CCN1CCO[C@H]2CN(C(=O)c3cnccn3)C[C@@H]21	n
O=c1[nH]c(Cc2ccccc2)nc2c1C1(CCCCC1)Cc1ccccc1-2	n
Nc1nnc(-c2cccc(Cl)c2Cl)c(N)n1	n
SMILES	Tg IFNy HTS
O=C(Nc1ccccc1OCCOc1ccccc1)C1CCCNC1 (centres undefined)	n
Clc1ccc(CSc2nc(NCc3ccccc3)c3ccccc3n2)cc1	-72
CCCN1C[C@H](C)[C@@H](OC)CN(C)C(=O)c2cc(NC(=O)C3CCC3)ccc2OC[C@@H]1C	n
CC1CCN(c2ncnc3c2cnn3CC(=O)Nc2ccc(F)c(Cl)c2)CC1	-86
COCc1nc(N2CCC(CCO)CC2)c2cnn(C)c2n1	n
COc1ccc2[nH]c3c(c2c1)CCNC3C1CC=C(C)CC1 (centres undefined)	-84
COc1ccccc1CNC(=O)CN1C(=O)CCc2cc(S(=O)(=O)N3CCCCC3C)ccc21 (centres undefined)	n
Cc1ccccc1-c1ncc(CN(C)Cc2ncc[nH]2)s1	n
CCOc1ccc(C(=O)Nc2ccc3c(c2)CCC(=O)N3CC(C)C)cc1	-82
Cc1nccn1CCCNC(=O)c1cccc(N2CCCCC2)c1	n
Cc1ccc2cc(CN(CCO)CCO)c(=O)[nH]c2c1	n
COc1ccc(C(=O)NCCc2sc(-c3ccc(Cl)cc3)nc2C)c(OC)c1	n
CSc1cccc(NC(=O)CN2C(=O)CCc3cc(S(=O)(=O)N4CCCC4)ccc32)c1	n
O=C(c1csc(-c2ccc(N3CCCC3)nc2)n1)N1CCC2(CC1)OCCO2	n
Cc1cccc(C)c1NC(=O)C(=O)NCCc1sc(-c2cccc(F)c2)nc1C	n
Cc1ccc(Nc2nc(C(=O)Nc3cccc(C)c3)nc3ccccc23)cc1	n
Cc1cccc(Nc2ccc(C3CCCN(CC(=O)Nc4nc(C)c(C)s4)C3)nc2)n1 (centres undefined)	n
O=C(Nc1cccc(-n2cnnn2)c1)c1ccccc1	n
CCn1cc(C(=O)N2CCC3(CC2)N=C(c2csc(C)n2)NC3=O)cn1	n
CCN1c2cc(C)ccc2-n2cccc2C12CCN(S(=O)(=O)c1c(C)noc1C)CC2	n
Cc1ccc(-c2nc3cnccn3c2NCCC(=O)N2CCC3(CC2)OCCO3)cc1	n
CCN1c2cc(C)ccc2-n2cccc2C12CCN(C(=O)NCc1ccco1)CC2	n
Cc1noc(CCC(=O)Nc2ccc(C)c(S(=O)(=O)N(C)C)c2)n1	n
CSc1cccc(NC(=O)c2nc(Nc3cccc(C)c3)c3ccccc3n2)c1	-82.2
Cc1ccc(-c2cc(O)c3c(c2)CN(CC2CCCN2C)CCO3)s1 (centres undefined)	n
SMILES	Tg IFNy HTS
CCN1C(=O)CCc2cc(NS(=O)(=O)c3ccc(C4CCCCC4)cc3)ccc21	-95.1
C=CC(=O)Nc1ccc2c(c1)CCC(=O)N2CCC	n
CCOC(=O)Cc1ccc(NC(=O)Nc2ccc(-c3nc(-c4ccccc4)co3)cc2)cc1	n
CN1C[C@@H]2CCN(C(=O)C3CCCO3)CC[C@H]2S1(=O)=O (some centres undefined)	n
CC1CCc2c(nc(N)n(CC(=O)Nc3ccc(N4CCCCC4)cc3)c2=O)C1 (centres undefined)	n
O=C(NCC1CCN(c2cc(-c3ccncc3)[nH]n2)CC1)c1cc2ccccc2[nH]1	-78.5
O=C(C1CCC1)N1CCc2c([nH]c3ccccc23)C1c1ccc(Cl)cc1 (centres undefined)	n
Cc1onc(-c2ccccc2Cl)c1-c1nc(CC2CCN(C)CC2)no1	n
Cc1nc(C)c(C(=O)c2ccccc2)cc1C(=O)c1ccccc1	n
CC(C)CCN1C[C@@H]2CCN(C(=O)c3cn(C)c4ccccc34)CC[C@H]2S1(=O)=O	n
O=C(Nc1ccccc1F)c1c(O)c2cccnc2n(-c2cccc(F)c2)c1=O	n
Cc1ccc2[nH]c3c(c2c1)CCNC31C(=O)Nc2ccccc21 (centres undefined)	n
CCn1c(C2CCCN(Cc3ccc(-c4ccn[nH]4)s3)C2)nn(C)c1=O (centres undefined)	n
COC(=O)c1cccc(CN2CC[C@@H](c3ccc(F)cc3)[C@H](O)C2)n1	n
Cn1c(SCc2ccccc2)nnc1C1CCCN1S(C)(=O)=O (centres undefined)	n
CCOc1ccc(-c2nc(CN(C)S(=O)(=O)c3ccc(C)cc3C)c(C)o2)cc1	n
O=C(Nc1ccc(Cl)cc1)c1c(O)c2cccnc2n(-c2cccc(F)c2)c1=O	-102.3
C=CCn1cc(CN(C)CCN2CCCCC2C)c(C)n1 (centres undefined)	n
COc1ccc(-c2nc(C)c(CCNC(=O)C(=O)Nc3ccccc3F)s2)cc1OC	n
CCOC(=O)c1nn(-c2cccc(Cl)c2)cc1C#N	n
Cc1nnc(Sc2c(N)n(C)c(=O)[nH]c2=O)s1	n
Cc1ccc(NC(=O)c2ccc3ccc(N4CCN(C)CC4)n3c2)cc1C	-73
O[C@@H]1C[C@H]2CN(Cc3cnc(NCc4ccccc4)nc3)C[C@H]2C[C@@H]1O	n
O=C(c1cc2cccnc2n(Cc2ccc(F)cc2)c1=O)N(Cc1ccccc1)c1ccccc1	n
O=C1N(Cc2ccccn2)C(=O)C2(CCN(Cc3c(F)cccc3Cl)CC2)N1Cc1ccccc1	-72.9
Cc1cc(-c2c(-c3ccccc3)ncn2CCN2CCCOC2=O)n[nH]1	n
CC1CCN(CC(C)(C)NC(=O)c2cc(-c3ccncc3)c3cnccc3n2)CC1	n
Cc1nc(NS(C)(=O)=O)sc1C(=O)N[C@@H]1CCC(=O)N[C@H]1c1cccs1	n
O=C(c1ccncc1)N1CCCC(c2nc(-c3cccnc3)no2)C1 (centres undefined)	n
